Measurements: PubChem BioAssay (EPA / NIEHS)
Records with an inconclusive call do not appear. Activity calls are given as the source filed them. Rule for the calls, unless noted: active = hit-call score of the fitted dose curve at least 0.9, where 1 is the maximum; inactive = score below 0.9.

Key:
[1] = target: Peroxisome proliferator-activated receptor gamma (Homo sapiens) (UniProt P37231); experiment: OT_PPARg_PPARgSRC1_0480: Odyssey Thera (OT) 8-hour Protein-Complementation Assay for Peroxisome Proliferator-activated Receptor Gamma / SRC-1 Co-activator (AID 2283387; active = hit-call score of the fitted dose curve at least 0.9, where 1 is the maximum;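 note: nuclear to cytoplasmic split Venus YFP fluorescence ratio reporting PPARg SRC-1 interaction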)
Procedure, shortened: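 Protein-fragment complementation in HEK293T: Venus YFP halves (residues 1-158, 159-239, mutated to IFP1/IFP2) fused to PPARg/SRC-1. 8 h exposure; N/C ratio at 488 nm; DMSO negative control.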

[2] = target: Peroxisome proliferator-activated receptor gamma (Homo sapiens) (UniProt P37231); experiment: OT_PPARg_PPARgSRC1_1440: Odyssey Thera (OT) 24-hour Protein-Complementation Assay for Peroxisome Proliferator-activated Receptor Gamma/ SRC-1 Co-activator (AID 2283388; active = hit-call score of the fitted dose curve at least 0.9, where 1 is the maximum;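 note: nuclear to cytoplasmic ratio of reconstituted Venus YFP fluorescence in fixed imaged cells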)
Procedure, shortened: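 Transient HEK293T, YFP fragments 1-158/159-239 (mutant IFP1/IFP2) fused to PPARg/SRC-1; 24 h dosing; fix 4% formaldehyde, Draq5; Opera imaging 488/635 nm; N/C ratio, gain vs DMSO.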

[3] = read-out: Tumor necrosis factor receptor superfamily member 6 (Homo sapiens) (UniProt P25445); experiment: LTEA_HepaRG_FAS: Life Technologies and Expression Analysis (LTEA) Assay for Fas cell surface death receptor (FAS) using HepaRG (AID 2283447); details: mRNA level, 48 h; actives raise or lower the signal
Procedure, shortened: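 Differentiated human HepaRG cells, pre-cultured 48 h, were exposed in duplicate for 48 h to 8-point half-log concentrations (top 100 uM, 0.5% DMSO) in serum-free induction medium; FAS mRNA measured by qRT-PCR, normalized to ACTB/GAPDH/POLR2A, bidirectional fit versus DMSO.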

[4] = read-out: Fatty acid synthase (Homo sapiens) (UniProt P49327); experiment: LTEA_HepaRG_FASN: Life Technologies and Expression Analysis (LTEA) Assay for Fatty Acid Synthase (FASN) using HepaRG (AID 2283448); details: mRNA level, 48 h; actives raise or lower the signal
Procedure, shortened: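 Cells were plated, cultured 48 h, switched to serum-free induction medium, then dosed in duplicate (max 100 uM, half-log dilutions, 0.5% DMSO) for 48 h. RNA was then isolated and FASN quantified by qRT-PCR.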

[5] = read-out: Cyclin D2 (CCND2), CCND2 (gene 894); experiment: LTEA_HepaRG_CCND2: Life Technologies and Expression Analysis (LTEA) Assay for Cyclin D2 (CCND2) using HepaRG (AID 2283449); details: mRNA level, 48 h; actives raise or lower the signal;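 note: CCND2 transcript measured by TaqMan qRT-PCR and normalised to three housekeeping genes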
Procedure, shortened: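 In this HepaRG study, an eight-point concentration series (max 100 uM, 0.5% DMSO) is applied for 48 h. CCND2 mRNA change is derived by qRT-PCR normalised to ACTB, GAPDH and POLR2A.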

[6] = read-out: Cyclin Dependent Kinase Inhibitor 1A (CDKN1A), CDKN1A (gene 1026); experiment: LTEA_HepaRG_CDKN1A: Life Technologies and Expression Analysis (LTEA) Assay for Cyclin Dependent Kinase Inhibitor 1A (CDKN1A) using HepaRG (AID 2283450); details: mRNA level, 48 h; actives raise or lower the signal
Procedure, shortened: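 Cryopreserved HepaRG cells were plated and cultured 48 h, then switched to serum-free induction medium. Chemicals (eight half-log concentrations, top 100 uM, 0.5% DMSO) were applied for 48 h. Lysates underwent qRT-PCR for CDKN1A with housekeeping normalization.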

[7] = read-out: Cyclin D1 (CCND1), CCND1 (gene 595); experiment: LTEA_HepaRG_CCND1: Life Technologies and Expression Analysis (LTEA) Assay for Cyclin D1 (CCND1) using HepaRG (AID 2283451); details: mRNA level, 48 h; actives raise or lower the signal;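 for AC50: TaqMan qRT-PCR transcript level normalised to ACTB GAPDH and POLR2A housekeeping genes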
Procedure, shortened: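 Human liver HepaRG line; 48 h dosing, 8 conc. ≤100 uM, 0.5% DMSO; TaqMan qRT-PCR mRNA, 3 housekeeping genes; bidirectional curve fit vs DMSO.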

[8] = read-out: catalase (CAT), CAT (gene 847); experiment: LTEA_HepaRG_CAT: Life Technologies and Expression Analysis (LTEA) Assay for catalase (CAT) using HepaRG (AID 2283452); details: mRNA level, 48 h; actives raise or lower the signal;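 for AC50: TaqMan qRT-PCR signal normalized to ACTB GAPDH and POLR2A housekeeping genes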
Procedure, shortened: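 Differentiated HepaRG cells in serum-free induction medium were dosed 48 h in duplicate, eight half-log concentrations from 100 uM in 0.5% DMSO. Transcript measured by TaqMan qRT-PCR, normalised to ACTB/GAPDH/POLR2A, fitted bidirectionally against DMSO.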

[9] = read-out: flavin-containing dimethylaniline monooxygenases 3 (FMO3), FMO3 (gene 2328); experiment: LTEA_HepaRG_FMO3: Life Technologies and Expression Analysis (LTEA) Assay for flavin-containing dimethylaniline monooxygenases 3 (FMO3) using HepaRG (AID 2283453); details: mRNA level, 48 h; actives raise or lower the signal;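 for AC50: FMO3 transcript by TaqMan qRT-PCR normalized to ACTB GAPDH and POLR2A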
Procedure, shortened: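 FMO3 transcript quantified by TaqMan qRT-PCR against three housekeeping genes after 48 h chemical exposure of HepaRG cells. Eight-point half-log series, top 100 uM, 0.5% DMSO vehicle; phenobarbital 1mM induction control; up- or down-regulation fitted.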

[10] = read-out: Cytochrome P450 (CYP1A1), CYP1A1 (gene 1543); experiment: LTEA_HepaRG_CYP1A1: Life Technologies and Expression Analysis (LTEA) Assay for Cytochrome P450 (CYP1A1) using HepaRG (AID 2283454); details: mRNA level, 48 h; actives raise or lower the signal
Procedure, shortened: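 Induction of CYP1A1 mRNA in a human hepatic cell line was measured 48 h after dosing, with 1 mM phenobarbital as induction positive control and 0.5% DMSO vehicle as baseline for bidirectional curve fitting.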

Measured: AC50

Sequence of Fatty acid synthase (Homo sapiens) (P49327 whole entry, looked up): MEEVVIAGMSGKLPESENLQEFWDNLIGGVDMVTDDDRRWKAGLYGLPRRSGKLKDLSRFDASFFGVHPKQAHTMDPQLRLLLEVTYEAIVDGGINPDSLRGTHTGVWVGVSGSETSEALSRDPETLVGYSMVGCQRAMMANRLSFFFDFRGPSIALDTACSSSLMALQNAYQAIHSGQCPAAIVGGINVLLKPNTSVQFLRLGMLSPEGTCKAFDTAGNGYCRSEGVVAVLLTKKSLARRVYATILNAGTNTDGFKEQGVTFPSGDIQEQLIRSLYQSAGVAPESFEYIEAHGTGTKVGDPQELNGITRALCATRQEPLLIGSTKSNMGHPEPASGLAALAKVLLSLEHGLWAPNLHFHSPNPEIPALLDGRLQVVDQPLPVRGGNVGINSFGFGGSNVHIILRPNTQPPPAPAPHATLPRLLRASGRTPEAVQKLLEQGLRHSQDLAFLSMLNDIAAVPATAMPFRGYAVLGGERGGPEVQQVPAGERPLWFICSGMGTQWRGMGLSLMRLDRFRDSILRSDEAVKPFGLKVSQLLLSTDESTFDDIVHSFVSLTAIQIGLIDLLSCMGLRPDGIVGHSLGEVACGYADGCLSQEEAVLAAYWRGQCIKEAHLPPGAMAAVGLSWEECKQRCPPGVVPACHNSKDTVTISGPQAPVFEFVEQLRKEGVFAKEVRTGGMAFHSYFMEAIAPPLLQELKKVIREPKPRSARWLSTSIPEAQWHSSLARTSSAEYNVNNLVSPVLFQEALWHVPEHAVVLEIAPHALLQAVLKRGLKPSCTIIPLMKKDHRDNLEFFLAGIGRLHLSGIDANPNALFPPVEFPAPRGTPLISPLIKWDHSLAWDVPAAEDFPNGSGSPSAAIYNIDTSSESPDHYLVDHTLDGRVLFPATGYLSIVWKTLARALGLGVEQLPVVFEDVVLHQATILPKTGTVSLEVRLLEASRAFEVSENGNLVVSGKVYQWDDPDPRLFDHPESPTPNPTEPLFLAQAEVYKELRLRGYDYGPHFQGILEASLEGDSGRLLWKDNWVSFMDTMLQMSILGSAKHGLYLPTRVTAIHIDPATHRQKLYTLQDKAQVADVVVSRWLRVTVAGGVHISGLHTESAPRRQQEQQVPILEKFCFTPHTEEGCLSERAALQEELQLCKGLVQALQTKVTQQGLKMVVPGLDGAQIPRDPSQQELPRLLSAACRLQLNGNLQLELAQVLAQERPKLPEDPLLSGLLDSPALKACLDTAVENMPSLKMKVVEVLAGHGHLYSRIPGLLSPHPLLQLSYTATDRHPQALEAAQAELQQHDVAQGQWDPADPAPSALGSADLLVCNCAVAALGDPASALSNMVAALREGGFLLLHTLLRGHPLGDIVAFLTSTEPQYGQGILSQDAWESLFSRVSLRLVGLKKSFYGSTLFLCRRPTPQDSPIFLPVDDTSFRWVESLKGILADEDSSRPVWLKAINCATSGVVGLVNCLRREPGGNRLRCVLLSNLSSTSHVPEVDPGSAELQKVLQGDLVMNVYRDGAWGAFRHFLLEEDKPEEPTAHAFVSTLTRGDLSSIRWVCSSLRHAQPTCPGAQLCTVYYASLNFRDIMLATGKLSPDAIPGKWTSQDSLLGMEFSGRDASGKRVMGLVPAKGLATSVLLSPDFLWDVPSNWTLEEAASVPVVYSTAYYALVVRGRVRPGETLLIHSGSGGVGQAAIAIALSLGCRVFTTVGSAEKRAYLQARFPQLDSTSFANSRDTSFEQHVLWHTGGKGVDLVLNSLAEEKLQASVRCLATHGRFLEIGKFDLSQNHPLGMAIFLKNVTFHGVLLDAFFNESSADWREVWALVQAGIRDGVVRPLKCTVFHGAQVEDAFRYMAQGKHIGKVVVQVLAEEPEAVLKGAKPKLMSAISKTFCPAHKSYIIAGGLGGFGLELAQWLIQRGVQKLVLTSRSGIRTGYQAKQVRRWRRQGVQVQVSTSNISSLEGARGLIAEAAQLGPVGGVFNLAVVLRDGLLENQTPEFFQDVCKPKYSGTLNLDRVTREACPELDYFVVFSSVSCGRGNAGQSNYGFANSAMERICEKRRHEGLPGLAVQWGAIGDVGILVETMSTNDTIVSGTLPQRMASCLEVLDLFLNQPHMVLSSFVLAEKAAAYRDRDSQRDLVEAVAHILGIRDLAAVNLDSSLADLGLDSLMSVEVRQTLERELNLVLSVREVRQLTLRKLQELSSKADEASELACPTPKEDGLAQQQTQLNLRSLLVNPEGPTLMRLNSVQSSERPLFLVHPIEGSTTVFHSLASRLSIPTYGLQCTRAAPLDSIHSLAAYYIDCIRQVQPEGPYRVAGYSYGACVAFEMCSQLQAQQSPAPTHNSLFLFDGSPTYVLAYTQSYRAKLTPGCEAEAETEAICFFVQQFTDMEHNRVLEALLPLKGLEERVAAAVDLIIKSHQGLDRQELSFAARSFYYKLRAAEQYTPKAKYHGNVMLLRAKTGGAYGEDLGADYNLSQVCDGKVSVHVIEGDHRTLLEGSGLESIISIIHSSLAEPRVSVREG
Sequence of Peroxisome proliferator-activated receptor gamma (Homo sapiens) (P37231 whole entry, looked up, the tested form may be a part): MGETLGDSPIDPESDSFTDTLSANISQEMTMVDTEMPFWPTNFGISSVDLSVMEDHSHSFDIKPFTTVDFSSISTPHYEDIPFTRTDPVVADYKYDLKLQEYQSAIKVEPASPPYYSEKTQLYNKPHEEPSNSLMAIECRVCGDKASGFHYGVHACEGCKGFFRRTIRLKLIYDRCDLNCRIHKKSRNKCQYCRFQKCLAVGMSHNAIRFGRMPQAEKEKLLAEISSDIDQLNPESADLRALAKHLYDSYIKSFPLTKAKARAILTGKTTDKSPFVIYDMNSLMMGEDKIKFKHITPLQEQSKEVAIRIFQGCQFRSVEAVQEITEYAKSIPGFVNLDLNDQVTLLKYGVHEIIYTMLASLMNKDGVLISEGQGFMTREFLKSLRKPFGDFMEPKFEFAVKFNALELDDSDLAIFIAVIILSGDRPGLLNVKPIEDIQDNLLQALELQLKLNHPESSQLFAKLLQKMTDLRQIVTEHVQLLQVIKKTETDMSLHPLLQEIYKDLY

CC(C)=CCC/C(C)=C\CO
inactive: [1] | [2] | [3] | [4] | [5] | [6] | [7] | [8] | [9]

O=P(OC(CCl)CCl)(OC(CCl)CCl)OC(CCl)CCl
active: [3] 0.232 µM | [4] 50 µM | [6] 90.8 µM | [8] 50 µM | [9] 63.8 µM | [10] 13.1 µM
inactive: [1] | [2] | [5]

CC(=O)c1ccc2c(c1)[C@H](NC(=O)c1ccc(F)cc1)[C@@H](O)C(C)(C)O2
inactive: [1] | [2] | [3] | [4] | [5] | [6] | [7] | [8] | [9] | [10]

Nc1nc2ncc(CNc3ccc(C(=O)N[C@@H](CCC(=O)O)C(=O)O)cc3)nc2c(=O)[nH]1
active: [10] 78.5 µM
inactive: [1] | [2] | [3] | [4] | [5] | [6] | [7] | [8] | [9]

CCNc1ccccc1
active: [10] 9.94 µM
inactive: [1] | [2] | [3] | [4] | [5] | [6] | [7] | [8] | [9]

CNCc1ccc(NC(=O)c2c[nH]c3c2C(=O)CCC3)cc1
inactive: [1] | [2] | [3] | [4] | [5] | [6] | [7] | [8] | [9]
active: [10] 73.8 µM

O=C(CCCCCCCCc1cccnc1)N1CCC(C=C(c2ccccc2)c2ccccc2)CC1
active: [3] 50 µM | [4] 50 µM | [6] 27 µM | [8] 22.5 µM | [9] 29.6 µM | [10] 32.6 µM
inactive: [1] | [2] | [5]

O=C1CCCCCN1
inactive: [1] | [2] | [3] | [4] | [5] | [6] | [7] | [8] | [9] | [10]

COCCOCCOCCOC
inactive: [1] | [2] | [3] | [4] | [5] | [6] | [7] | [8] | [9] | [10]

CCCCC(CC)COC(=O)CCCCCCCCC(=O)OCC(CC)CCCC (stereo not drawn)
inactive: [1] | [2] | [3] | [4] | [5] | [6] | [7] | [8] | [9] | [10]

Cn1c(=O)c2c(ncn2C)n(C)c1=O
active: [10] 50 µM
inactive: [1] | [2] | [3] | [4] | [5] | [6] | [7] | [8] | [9]

COC(=O)CC(=O)OC
active: [4] 50 µM | [10] 50 µM
inactive: [1] | [2] | [3] | [6] | [7] | [8] | [9]

CC(C)=CCCC(C)CCO (stereo not drawn)
active: [10] 62.2 µM
inactive: [1] | [2] | [3] | [4] | [6] | [8] | [9]

COCCOc1cc2cc(C(=O)NC3CCN(C(C)C)CC3)n(CC(=O)Nc3ccc(Cl)cn3)c2cn1
active: [4] 32.5 µM | [7] 45 µM | [8] 45 µM | [9] 53.3 µM | [10] 2.09 µM
inactive: [3] | [5] | [6]

CC(=O)OC[C@H]1O[C@@](COC(C)=O)(O[C@H]2O[C@H](COC(C)=O)[C@@H](OC(C)=O)[C@H](OC(C)=O)[C@H]2OC(C)=O)[C@@H](OC(C)=O)[C@@H]1OC(C)=O
active: [10] 47.5 µM
inactive: [3] | [4] | [5] | [6] | [7] | [8] | [9]

Nc1cccc(N)c1
active: [10] 50 µM
inactive: [1] | [2] | [3] | [4] | [5] | [6] | [8] | [9]

Cc1ccc(S(=O)(=O)O)cc1C
inactive: [1] | [2] | [3] | [4] | [6] | [7] | [8] | [9]
active: [10] 74.3 µM

CCn1nc(Cc2ccccc2)cc1C1CCN(C[C@H]2C[C@H](N(C)[C@@H](C(=O)O)C(C)C)C[C@@H]2c2cccc(F)c2)CC1
active: [9] 50 µM | [10] 83.9 µM
inactive: [1] | [2] | [3] | [4] | [5] | [6] | [8]

O=C1OC(=O)C2C3C=CC(C3)C12 (stereo not drawn)
active: [10] 84.5 µM
inactive: [1] | [2] | [3] | [4] | [5] | [6] | [8] | [9]

Cc1[nH]cnc1C[C@H]1CCc2c(C)c3ccccc3n2C1=O
active: [3] 69.3 µM | [4] 29.9 µM | [8] 24.3 µM | [9] 32 µM | [10] 10.7 µM
inactive: [6]

CCCCCCCCCCCCc1ccccc1
active: [10] 73.7 µM
inactive: [1] | [2] | [3] | [4] | [6] | [8] | [9]

CCN(C(=O)c1cc(C)cc(OC[C@H](C)Nc2ccncc2)c1)C(C)C
inactive: [1] | [2] | [6]
active: [3] 8.02 µM | [4] 5.84 µM | [8] 33.8 µM | [9] 50.7 µM | [10] 19.5 µM

COC(=O)c1ccccc1O
inactive: [3] | [4] | [6] | [8] | [9] | [10]

CCOC(=O)CC(CC(=O)OCC)(OC(C)=O)C(=O)OCC
inactive: [1] | [2] | [3] | [4] | [5] | [6] | [8] | [9]
active: [10] 70.5 µM
